In all, about 3,200 compounds went through this assay and about 110 (3.4%) showed an effect of 50% or more. Many of the other results were omitted from the sample, so strong results are more common in it than they were.
Each molecule was assayed on T1, V. cholerae SAD30. Settings: relative growth, OD600, LB; 25 µM; inhibitor.
T1 construct: SAD30
Set-up: species or system S. aureus MSSA476 (TSB) or V. cholerae SAD30 (LB); 384-well bacterial growth screen at 25 uM, OD600 relative to DMSO control

Structure (SMILES)	% of control remaining [%]
CC(Cl)C(=O)NCC1CN(c2nncs2)CCO1 (stereo not drawn) [7-O03, 2-chloro-N-{[4-(1,3,4-thiadiazol-2-yl)morpholin-2-yl]methyl}propanamide]	90.798
C=CC(=O)NCc1c(Cl)c(C(F)(F)F)nn1C [2-J07, N-{[4-chloro-1-methyl-3-(trifluoromethyl)-1H-pyrazol-5-yl]methyl}prop-2-enamide]	87.88
C=CC(=O)Nc1cc(NC(=O)C2CCC2)ccc1F [2-E10, N-[4-fluoro-3-(prop-2-enamido)phenyl]cyclobutanecarboxamide]	92.0486
C=CC(=O)Nc1cc(NC(=O)C2(OC)CCOC2)ccc1F (stereo not drawn) [3-D05, N-[4-fluoro-3-(prop-2-enamido)phenyl]-3-methoxyoxolane-3-carboxamide]	99.5001
C=CC(=O)N1CCC(C(=O)NC[C@H]2C[C@@H](O)C2)(c2ccccc2)CC1 [3-O04, 4-phenyl-1-(prop-2-enoyl)-N-{[(1s,3s)-3-hydroxycyclobutyl]methyl}piperidine-4-carboxamide]	105.852
O=C(CCl)NCCCc1ccccc1 [4-N04, 2-chloro-N-(3-phenylpropyl)acetamide]	112.487
O=C(CCl)c1ccc(NC(=O)c2ccccc2)cc1 [10-B06, N-[4-(2-chloroacetyl)phenyl]benzamide]	21.5079
CCc1ccc(NC(=O)C(C)Cl)cc1 (stereo not drawn) [4-L15, 2-chloro-N-(4-ethylphenyl)propanamide]	96.9592
Cn1cc(C=C(C#N)C(=O)Nc2ccccc2F)c(-c2ccncc2)n1 [9-L15, 2-cyano-N-(2-fluorophenyl)-3-[1-methyl-3-(pyridin-4-yl)-1H-pyrazol-4-yl]prop-2-enamide]	89.6669
Cc1cc(C(=O)CCl)c(C)n1Cc1ccc(F)cc1 [10-N17, 2-chloro-1-{1-[(4-fluorophenyl)methyl]-2,5-dimethyl-1H-pyrrol-3-yl}ethan-1-one]	95.5387
O=C(CCl)NCCSc1ccccc1 [4-G21, 2-chloro-N-[2-(phenylsulfanyl)ethyl]acetamide]	113.522
CC(Cl)C(=O)Nc1ccc(F)c(Cl)c1 (stereo not drawn) [4-A04, 2-chloro-N-(3-chloro-4-fluorophenyl)propanamide]	99.7196
O=C(CCl)NCCc1cccc2c1Oc1ccccc1O2 [7-J18, 2-chloro-N-[2-(oxanthren-1-yl)ethyl]acetamide]	77.317
Cc1cc(C(=O)CCl)c(C)[nH]1 [10-J08, 2-chloro-1-(2,5-dimethyl-1H-pyrrol-3-yl)ethan-1-one]	99.1233
CN(CC(=O)Nc1cccc(Cl)c1)C(=O)CCl [5-F18, 2-chloro-N-{[(3-chlorophenyl)carbamoyl]methyl}-N-methylacetamide]	84.0601
CN1c2ccccc2C(NC(=O)CCl)CS1(=O)=O (stereo not drawn) [7-L04, 2-chloro-N-(1-methyl-2,2-dioxo-3,4-dihydro-1H-2lambda6,1-benzothiazin-4-yl)acetamide]	88.9476
C[C@H](NC(=O)CCl)C(=O)N1CCCCC1 [7-L14, 2-chloro-N-[(2S)-1-oxo-1-(piperidin-1-yl)propan-2-yl]acetamide]	80.489
CC(Cl)C(=O)N[C@H]1C[C@H](C)S(=O)(=O)c2sccc21 (stereo partly drawn) [6-B22, 2-chloro-N-[(2S,4S)-2-methyl-1,1-dioxo-2H,3H,4H-1lambda6-thieno[2,3-b]thiopyran-4-yl]propanamide]	103.289
O=C(CCl)NCCC1=CCCCC1 [4-H05, 2-chloro-N-[2-(cyclohex-1-en-1-yl)ethyl]acetamide]	111.451
CC(CO)(Cc1ccc(F)cc1)NC(=O)CCl (stereo not drawn) [7-F06, 2-chloro-N-{2-[(4-fluorophenyl)methyl]-1-hydroxypropan-2-yl}acetamide]	78.5065
N#CC(=Cc1ccccc1Cl)C(=O)Nc1cccc2ncccc12 [8-C15, 3-(2-chlorophenyl)-2-cyano-N-(quinolin-5-yl)prop-2-enamide]	75.9347
O=C(CCl)c1cc(Cl)sc1Cl [10-D16, 2-chloro-1-(2,5-dichlorothiophen-3-yl)ethan-1-one]	21.5079
CC(Cl)C(=O)N1N=C(c2ccc(Cl)cc2)CC1c1ccco1 (stereo not drawn) [5-H18, 2-chloro-1-[3-(4-chlorophenyl)-5-(furan-2-yl)-4,5-dihydro-1H-pyrazol-1-yl]propan-1-one]	49.4273
N#CC(=Cc1ccccc1OC(F)F)C(=O)Nc1ccccc1Cl [9-M21, N-(2-chlorophenyl)-2-cyano-3-[2-(difluoromethoxy)phenyl]prop-2-enamide]	89.5309
NC(=O)c1coc(C(=O)CCl)c1 [10-C05, 5-(2-chloroacetyl)furan-3-carboxamide]	96.1621
O=C(CCl)Nc1cccc(S(=O)(=O)N2CCOCC2)c1 [4-P08, 2-chloro-N-[3-(morpholine-4-sulfonyl)phenyl]acetamide]	121.458
Cc1cc(C(=O)CCl)c(C)n1-c1ccc(Cl)c(Cl)c1 [10-D18, 2-chloro-1-[1-(3,4-dichlorophenyl)-2,5-dimethyl-1H-pyrrol-3-yl]ethan-1-one]	108.475
Cc1cc(C(=O)CCl)c(C)s1 [10-K16, 2-chloro-1-(2,5-dimethylthiophen-3-yl)ethan-1-one]	28.6772
COCc1ncc2c(n1)CC1CCC2N1C(=O)C(C)Cl (stereo not drawn) [7-M20, 2-chloro-1-[5-(methoxymethyl)-4,6,12-triazatricyclo[7.2.1.0,2,7]dodeca-2,4,6-trien-12-yl]propan-1-one]	81.4142
COCC(C)n1c(C)cc(C=C(C#N)C(=O)NS(C)(=O)=O)c1C (stereo not drawn) [8-B04, 2-cyano-N-methanesulfonyl-3-[1-(1-methoxypropan-2-yl)-2,5-dimethyl-1H-pyrrol-3-yl]prop-2-enamide]	81.6451

Source: PMC11995724, “Antibiotic target discovery by integrated phenotypic and activity-based profiling of electrophilic fragments” (Cell chemical biology, 2025)
